The values that follow come from PubChem BioAssay (EPA / NIEHS).

Results filed as inconclusive are left out. Calls of active or inactive are those of the source. How the source made its calls: active means hit-call score of the fitted dose curve at least 0.9, where 1 is the maximum; inconclusive means response in the unintended direction; inactive means score below 0.9.

Sequence of AR (gene 367) (P10275 whole entry, looked up): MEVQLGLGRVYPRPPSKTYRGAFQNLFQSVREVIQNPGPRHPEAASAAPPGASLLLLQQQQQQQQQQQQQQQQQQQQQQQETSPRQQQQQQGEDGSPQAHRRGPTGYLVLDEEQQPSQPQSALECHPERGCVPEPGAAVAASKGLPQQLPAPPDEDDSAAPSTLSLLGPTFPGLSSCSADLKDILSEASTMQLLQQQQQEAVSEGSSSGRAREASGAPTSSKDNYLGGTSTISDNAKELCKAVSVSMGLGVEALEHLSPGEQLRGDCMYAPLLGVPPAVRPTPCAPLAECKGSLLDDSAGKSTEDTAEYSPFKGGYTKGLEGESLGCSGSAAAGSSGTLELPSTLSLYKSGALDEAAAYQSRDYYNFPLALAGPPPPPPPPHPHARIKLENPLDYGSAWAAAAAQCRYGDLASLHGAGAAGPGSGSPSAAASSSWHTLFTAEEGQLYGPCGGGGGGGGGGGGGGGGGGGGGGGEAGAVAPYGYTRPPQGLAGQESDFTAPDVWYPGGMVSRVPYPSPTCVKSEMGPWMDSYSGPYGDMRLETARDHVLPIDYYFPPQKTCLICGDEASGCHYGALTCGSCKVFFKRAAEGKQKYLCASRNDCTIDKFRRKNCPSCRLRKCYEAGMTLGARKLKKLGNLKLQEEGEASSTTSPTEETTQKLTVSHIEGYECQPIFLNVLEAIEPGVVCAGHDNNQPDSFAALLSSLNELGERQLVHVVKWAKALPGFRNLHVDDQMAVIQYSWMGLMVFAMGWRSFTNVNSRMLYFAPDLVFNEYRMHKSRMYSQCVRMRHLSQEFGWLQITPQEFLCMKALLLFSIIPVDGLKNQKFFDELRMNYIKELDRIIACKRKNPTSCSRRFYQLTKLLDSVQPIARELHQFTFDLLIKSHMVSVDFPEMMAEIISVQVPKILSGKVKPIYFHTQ

This assay concerns the target AR (gene 367) (UniProt P10275). The assay is described as follows: ACEA_AR_antagonist_80hr: ACEA Biosciences xCELLigence Real-Time Cell Analysis on Androgen Receptor Antagonism for Proliferation (AID 2283787).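 Further: 22Rv1 human prostate cancer cells with growth followed by electrical impedance; hits lower the impedance growth signal relative to DMSO.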 The essentials:
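Impedance readout (RT-CES), 80 h post-dose; loss-of-signal vs DMSO baseline. 22Rv1 cells in assay medium. Compounds: 8-pt 1:4 series, max 100 uM final, up to 0.5% DMSO; n = 2.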
Take `Cc1ccc(N)cc1O`: the AC50 (usually the concentration giving half of the maximal activity seen) is 74.4 µM (active). Still for that read-out and setting: in the case of `O=C(O)c1cccc(N(Cc2cccnc2)c2ccc(OC(F)F)c(OC(F)F)c2)c1` it was 77.6 µM (active); in that of `CCOc1cccc(-n2cc(C(=O)N3CCN(c4cc(C(=O)O)c5ccccc5c4)CC3)nc2-c2ccc(C)cc2)c1`, 12.5 µM (active); in that of `Oc1ccc2c(c1)-c1ccccc1C2`, 50 µM (active). Take `CCCCCCc1ccc(O)cc1O`: the AC50 is 11 µM (active). For the molecule `Fc1ccccc1[C@@H](F)COC1CCC(Nc2ncnc3[nH]ncc23)CC1` (some centres not stated), the AC50 is 54 µM (active).

As for `Nc1nc2ncc(CNc3ccc(C(=O)N[C@@H](CCC(=O)O)C(=O)O)cc3)nc2c(=O)[nH]1`, the call was inactive.
